Laboratory results published in PubChem BioAssay AID1053143 (Broad Institute, 2014).
Hit rate of the full screen: of about 3,400 compounds, about 120 (3.5%) were called active. Not all results are given here. Potency and affinity values are given separately. Unmarked numbers belong to inactive results. No rule for the calls is given here.

Experiment: HepG2 cell cytotoxicity, dose response, cytotoxicity control, ATP luminescence, cherry-pick, activator set 2 (AID 1053143)
Conditions: HepG2 viability, CellTiter-Glo ATP luminescence, 72 h; series mostly up to 26 µM; activity change, negative = cytotoxicity: at the top concentration

Question: With Cc1nc2ccc(NC(=O)c3ccc(Cl)s3)cc2s1 as the molecule, how does the “activity change, negative = cytotoxicity” value read?
Answer: Its value is 9.53%.

Question: Which “activity change, negative = cytotoxicity” value does the source give for C=CCOc1ccc2c(OC)c3ccoc3nc2c1OC here?
Answer: Its value is -3.4%.

Question: Which “activity change, negative = cytotoxicity” value does the source give for CCCC(=O)N(C)c1nnc(-c2ccc(OC)cc2)s1 here?
Answer: Its value is -14.6%.

Question: With COc1ccc(C)cc1NC(=O)C1CCCN1S(=O)(=O)c1ccccc1F (centres undefined) as the molecule, how does the “activity change, negative = cytotoxicity” value read?
Answer: Its value is -12.2%.

Question: Which “activity change, negative = cytotoxicity” value does the source give for Cn1cccc1C(=O)OCC(=O)c1cc2ccccc2o1 here?
Answer: The value was 15.6%.

Question: With COc1cc(Cl)ccc1OCc1cc(C(=O)N2C[C@@H]3CCC[C@H]2C3)no1 as the molecule, how does the “activity change, negative = cytotoxicity” value read?
Answer: The value was 5.09% [at 12 µM].

Question: For O=C(/C=C/c1ccco1)Nc1nc(-c2ccccc2)cs1, which “activity change, negative = cytotoxicity” value is on record?
Answer: The value was -19.8%.

Question: For Nc1cc(-c2ccc(Cl)cc2)nn1-c1ccccc1, which “activity change, negative = cytotoxicity” value is on record?
Answer: Its value is -12.7%.

Question: Which “activity change, negative = cytotoxicity” value does the source give for Cc1occc1C(=O)O/N=C(\N)c1ccc(Cl)cc1 here?
Answer: Its value is 36.1%.

Question: For O=C(Nc1nc2ccccc2s1)c1ccc(F)cc1, which “activity change, negative = cytotoxicity” value is on record?
Answer: The value was -23%.

Question: For O=C(Nc1nc(=O)c2ccccc2s1)c1ccccc1, which “activity change, negative = cytotoxicity” value is on record?
Answer: Its value is -0.099%.

Question: For O=C(c1ccccc1)c1cnc(-c2ccc(Cl)cc2)s1, which “activity change, negative = cytotoxicity” value is on record?
Answer: The value was -21.5%.

Question: For CCCC(=O)N/C(N)=N/c1nc2ccccc2o1, which “activity change, negative = cytotoxicity” value is on record?
Answer: The value was -11.3%.

Question: With Cc1nc(Nc2ccccc2)sc1C(=O)c1ccccc1 as the molecule, how does the “activity change, negative = cytotoxicity” value read?
Answer: The value was 5.72%.

Question: With Nc1nc(Nc2ccccc2F)sc1C(=O)c1ccccc1 as the molecule, how does the “activity change, negative = cytotoxicity” value read?
Answer: The value was 25.7%.

Question: For Cc1ccc(Nc2ncccc2C(N)=O)cc1[N+](=O)[O-], which “activity change, negative = cytotoxicity” value is on record?
Answer: The value was -16.8%.

Question: Which “activity change, negative = cytotoxicity” value does the source give for CCOC(=O)c1ccc(N2Cc3ccccc3C2=NC(=O)c2ccncc2)cc1 here?
Answer: Its value is 0.403%.

Question: With Cc1ccc(Nc2nc3ccccc3o2)cc1F as the molecule, how does the “activity change, negative = cytotoxicity” value read?
Answer: Its value is -28.7% [at 12 µM].

Question: Which “activity change, negative = cytotoxicity” value does the source give for O=c1sc2ccccc2n1CCCOc1ccccc1 here?
Answer: The value was -13.9%.

Question: Which “activity change, negative = cytotoxicity” value does the source give for Cn1c(-c2ccc([N+](=O)[O-])cc2)nc2ccccc21 here?
Answer: The value was -8.29%.

Question: For Cc1ccc(OCCn2cnc3ccccc3c2=O)c([N+](=O)[O-])c1, which “activity change, negative = cytotoxicity” value is on record?
Answer: The value was -2.42%.

Question: With Fc1cccc(-c2ncc(-c3ccccc3)o2)c1 as the molecule, how does the “activity change, negative = cytotoxicity” value read?
Answer: The value was -8.72%.

Question: With O=C(Nc1nc2ccc([N+](=O)[O-])cc2s1)c1ccco1 as the molecule, how does the “activity change, negative = cytotoxicity” value read?
Answer: The value was -10.7%.

Question: For Cc1cc(NC(=O)c2ccccc2)sc1C, which “activity change, negative = cytotoxicity” value is on record?
Answer: The value was -41.8%.

Question: With O=C(Nc1nc2c(ccc3ccccc32)s1)c1ccco1 as the molecule, how does the “activity change, negative = cytotoxicity” value read?
Answer: The value was -31.8%.

Question: Which “activity change, negative = cytotoxicity” value does the source give for O=C(Nc1cc(-c2ccccc2)cs1)c1ccco1 here?
Answer: The value was -12.4%.

Question: For Cc1cc2sc(NC(=O)c3ccco3)nc2cc1Cl, which “activity change, negative = cytotoxicity” value is on record?
Answer: The value was -2.65%.

Question: For CCOC(=O)c1ccc2nc(NC(C)=O)sc2c1, which “activity change, negative = cytotoxicity” value is on record?
Answer: Its value is 8.97%.

Question: Which “activity change, negative = cytotoxicity” value does the source give for CCOc1ccc(NC(=O)Cc2ccccc2)cc1 here?
Answer: Its value is -19.9%.

Question: Which “activity change, negative = cytotoxicity” value does the source give for COC(=O)c1sc2nc3c(cc2c1N)CCCC3 here?
Answer: Its value is -2.91%.

Question: Which “activity change, negative = cytotoxicity” value does the source give for CC(C)c1ccc(NC(=O)c2cccc(Br)c2)cc1 here?
Answer: Its value is 17.8%.

Question: Which “activity change, negative = cytotoxicity” value does the source give for COc1cc(/C=N/NC(=O)CNC(=O)c2ccccc2)ccc1OC(=O)c1cccs1 here?
Answer: The value was -19.2%.

Question: With O=C(Nc1nc2ccc(Cl)cc2s1)C1CC1 as the molecule, how does the “activity change, negative = cytotoxicity” value read?
Answer: The value was -16%.

Question: Which “activity change, negative = cytotoxicity” value does the source give for CCC1CCCCN1S(=O)(=O)c1ccc(NC(=O)C2CC(=O)N(C(C)(C)C)C2)cc1 (centres undefined) here?
Answer: The value was -2.85%.

Question: For O=c1[nH]c2ccccc2nc1CCc1ccccc1, which “activity change, negative = cytotoxicity” value is on record?
Answer: Its value is -9.94%.

Question: For COc1cc(OC)cc(C(=O)NCC(=O)Nc2ccc(C)c(Cl)c2)c1, which “activity change, negative = cytotoxicity” value is on record?
Answer: The value was 0.049%.

Question: Which “activity change, negative = cytotoxicity” value does the source give for Cc1cc(N2CCCCC2)nc2ccc(NC(=O)CCC(=O)NCCC(C)C)cc12 here?
Answer: Its value is -18.6%.

Question: For CCn1ccc(C(=O)Nc2ccc(Cl)cn2)n1, which “activity change, negative = cytotoxicity” value is on record?
Answer: Its value is -0.072%.

Question: For c1ccc2c(c1)Cc1cc3ccccc3nc1-2, which “activity change, negative = cytotoxicity” value is on record?
Answer: Its value is -11.6%.

Question: Which “activity change, negative = cytotoxicity” value does the source give for O=C1c2ccccc2-c2nc3ccccc3cc21 here?
Answer: Its value is -16.9%.

Question: For CC(C)Sc1ccc(C(=O)Nc2ccc(F)cc2F)cn1, which “activity change, negative = cytotoxicity” value is on record?
Answer: The value was -2.75%.

Question: With CCC(C)Sc1ccc(-c2nc3ccc(Cl)cn3c2NCc2ccccc2)cc1 (centres undefined) as the molecule, how does the “activity change, negative = cytotoxicity” value read?
Answer: The value was -18.8%.

Question: For CN(Cc1ccsc1)C(=O)CCc1nnc(CCCc2ccccc2)o1, which “activity change, negative = cytotoxicity” value is on record?
Answer: The value was -9.96%.

Question: For O=C(Nc1ccccn1)C(=O)Nc1ccccn1, which “activity change, negative = cytotoxicity” value is on record?
Answer: Its value is -5.28%.

Question: With Cc1n[nH]c(=O)nc1N/N=C/c1ccco1 as the molecule, how does the “activity change, negative = cytotoxicity” value read?
Answer: Its value is 13.9%.

Question: With Cc1nc(-c2ccc(NC(=O)CC(C)C)cc2)cs1 as the molecule, how does the “activity change, negative = cytotoxicity” value read?
Answer: Its value is -11.5%.

Question: Which “activity change, negative = cytotoxicity” value does the source give for Cc1nc(-c2ccc(NC(=O)c3ccccc3Br)cc2)cs1 here?
Answer: Its value is -4.14%.

Question: With O=C(Nc1ccccc1N1CCN(c2ccccc2)CC1)c1ccccc1 as the molecule, how does the “activity change, negative = cytotoxicity” value read?
Answer: Its value is -2.97%.

Question: Which “activity change, negative = cytotoxicity” value does the source give for O=C(NC(=O)c1ccccc1)Nc1ccccc1O here?
Answer: The value was -14.8%.

Question: With CCCNC(=O)Nc1cccc(C(=O)OC)c1 as the molecule, how does the “activity change, negative = cytotoxicity” value read?
Answer: The value was -14.5%.

Question: For Nc1ccc2nc(-c3ccccc3)cnc2c1, which “activity change, negative = cytotoxicity” value is on record?
Answer: The value was -14.5%.

Question: For c1ccc(-c2cnnc(-c3ccccn3)n2)cc1, which “activity change, negative = cytotoxicity” value is on record?
Answer: Its value is -3.23%.

Question: With O=C(Nc1nccs1)c1cc2c(s1)-c1ccccc1OC2 as the molecule, how does the “activity change, negative = cytotoxicity” value read?
Answer: The value was -3.47%.

Question: Which “activity change, negative = cytotoxicity” value does the source give for Cc1cc(O)c(NC(=O)c2cccc([N+](=O)[O-])c2)cc1C here?
Answer: The value was 1.55%.

Question: With COc1ccc(CCN2C(=NC(C)=O)SC3CS(=O)(=O)CC32)cc1OC (centres undefined) as the molecule, how does the “activity change, negative = cytotoxicity” value read?
Answer: The value was 1.28%.

Question: For COc1cccc(N/N=C/c2cccc(Br)c2O)c1, which “activity change, negative = cytotoxicity” value is on record?
Answer: Its value is -1.94%.

Question: With Clc1ccccc1C=NNc1ccccn1 as the molecule, how does the “activity change, negative = cytotoxicity” value read?
Answer: Its value is -19.2%.

Question: With CCCCSc1nnc(-c2ccc(C)cc2)n1C as the molecule, how does the “activity change, negative = cytotoxicity” value read?
Answer: The value was -6.32%.

Question: Which “activity change, negative = cytotoxicity” value does the source give for Clc1ccc(Cn2c(/C=C/c3ccco3)nc3ccccc32)cc1 here?
Answer: Its value is -7.76%.

Question: With Cc1ccc(/C=C/c2nc3ccccc3[nH]2)o1 as the molecule, how does the “activity change, negative = cytotoxicity” value read?
Answer: Its value is -25.4%.

Question: Which “activity change, negative = cytotoxicity” value does the source give for COc1ccccc1C(=O)Nc1ccc2c(C)cc(=O)oc2c1 here?
Answer: Its value is 7.5%.

Question: Which “activity change, negative = cytotoxicity” value does the source give for c1ccc2[nH]c(SCC3CCCCO3)nc2c1 (centres undefined) here?
Answer: Its value is 9.84%.

Question: Which “activity change, negative = cytotoxicity” value does the source give for Cc1cc2ncc(-c3ccccc3)nc2cc1C here?
Answer: Its value is -23.2%.

Question: For Oc1ccc(-c2cnc3ccccc3n2)cc1, which “activity change, negative = cytotoxicity” value is on record?
Answer: Its value is -12%.
